Measured values: PubChem BioAssay (NCI)
Values joined by “and” are separate entries in the source; they are usually repeats but may differ in a detail not shown here. Identical values can stand only once. The panel holds about 79,000 compounds, 15% with a hit somewhere; the sample as a whole holds those more often. Active and inactive are the calls of the source. No stated cut-off is given here; in the data, active means growth inhibition above about 70%; inactive means the rest.

How the values were obtained:
[1] = NCI Yeast Anticancer Drug Screen. Data for the rad50 strain (AID 155);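 further: 0% = growth of vehicle-only cultures of the same strain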; conditions: S. cerevisiae rad50 strain growth inhibition; at 50.0 µM; stronger effect = higher value
How it was run: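 Yeast carrying a defined DNA repair defect were exposed to test compounds, and growth was compared with vehicle-treated controls to give percent inhibition.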

[2] = NCI Yeast Anticancer Drug Screen. Data for the mec2-1 strain (AID 157); conditions: S. cerevisiae mec2-1 strain, at 50.0 µM, stronger effect = higher value
How it was run: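 Strain: mec2-1 (DNA repair/cell cycle alteration). Compound exposure, then growth measured; inhibition expressed relative to vehicle.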

[3] = NCI Yeast Anticancer Drug Screen. Data for the sgs1 mgt1 strain (AID 161);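 further: 0% = growth of cultures given vehicle only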; conditions: S. cerevisiae sgs1 mgt1 strain, at 50.0 µM, stronger effect = higher value
How it was run: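 Mutant yeast exposed to compound; growth scored against vehicle-only wells.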

[4] = NCI Yeast Anticancer Drug Screen. Data for the cln2 rad14 strain (AID 165);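 further: 0% = growth equal to vehicle treated cultures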; conditions: S. cerevisiae cln2 rad14 strain, at 50.0 µM, stronger effect = higher value
How it was run: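 Compounds are applied to the cln2 rad14 yeast strain, and growth is then compared with that of vehicle-treated cultures to give inhibition.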

[5] = NCI Yeast Anticancer Drug Screen. Data for the bub3 strain (AID 167); conditions: S. cerevisiae bub3 mutant strain, at 50.0 µM, stronger effect = higher value
How it was run: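 Compounds were applied to a genetically altered yeast strain carrying a cell-cycle control defect. Growth inhibition was scored against vehicle-treated controls.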

[6] = NCI Yeast Anticancer Drug Screen. Data for the mlh1 rad18 strain (AID 175); conditions: S. cerevisiae mlh1 rad18 strain growth inhibition; at 50.0 µM; stronger effect = higher value
How it was run: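 Read-out is yeast growth inhibition, calculated against vehicle-only controls. The compound was applied to a strain engineered with DNA damage repair alterations.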

Measured: growth inhibition

CNC(=O)C(CC(C)[N+](C)(C)C)(c1ccccc1)c1ccccc1 (centres undefined)
inactive: [1] 14.2% | [2] 8.4% | [3] 14.5% | [4] 17.9% | [5] 4.85% | [6] 11.4%

CCC[CH2][Sn]1([CH2]CCC)[O]C(=O)c2ccc(N)cc2[O]1
active: [1] 87.3% | [2] 92.5% | [3] 89.5% | [4] 89.4% | [5] 89.1% | [6] 89.8%

COc1ccc([C@H]2N[C@@H]2c2ccccn2)cc1
inactive: [1] 3.25% | [2] -1.5% | [3] -7.2% | [4] 17.1% | [5] 4.8% | [6] 20.9%

CCN1C(=O)NC(=O)C(CC)(N2CCCCC2)C1=O (centres undefined)
inactive: [1] 10.7% | [2] 7.95% | [3] 5% | [4] 15% | [5] 2.55% | [6] 25.4%

CCCCc1ccc(N=C(N)N)cc1
inactive: [1] 25.6% | [2] 9.35% | [3] 19.4% | [4] 8.3% | [5] 12.2% | [6] -1.95%

CSCCC(N)C(=O)O (centres undefined)
inactive: [1] -50.4% and -3.35% | [2] 9.55% and -25.1% | [3] -6% and -7.65% | [4] -27.8% and -1% | [5] 32.4% and -11.6% | [6] -103% and -2.65%

C[CH2][Sn]([CH2]C)([n]1c(C)nc2ccccc21)[n]1c(C)nc2ccccc21
inactive: [1] -11.8% | [2] 2.95% | [3] -19.3% | [4] 0.3% | [5] 10.3% | [6] -12.8%

Cc1csc(N/C(=N/[N+](=O)[O-])N(C)C)n1
inactive: [1] -35.5% | [2] 0.65% | [3] -9.15% | [4] -10.8% | [5] 2.1% | [6] -3.7%

COC(=O)C(CC(=O)N[N+](=O)[O-])NC(=O)C(CSC(c1ccccc1)(c1ccccc1)c1ccccc1)NC(=O)OCc1ccccc1 (centres undefined)
inactive: [1] -3.4% | [2] 11.7% | [3] -4.25% | [4] -15.1% | [5] -8.1% | [6] 29.3%

CCC(Br)C(=O)O (centres undefined)
inactive: [1] 26.6% | [2] -4.3% | [3] -0.3% | [4] -22.5% | [5] 24.4% | [6] 24.8%

CCCN(CCC)CC(O)c1ccc2c3c(cccc13)CC2 (centres undefined)
inactive: [1] 21.9% | [2] -5.9% | [3] 19.2% | [4] -10.1% | [5] -4.6% | [6] 16.4%

OC(c1ccccc1)C(NC1CCCCC1)c1ccccc1 (centres undefined)
inactive: [1] -4.5% | [2] -18.6% | [3] -0.75% | [4] -24.2% | [5] -6.3% | [6] -56%

CCN1C(=O)C(=C/C=C/C=C2/N(C)c3ccccc3C2(C)C)C(=O)N(CC)C1=S
inactive: [1] -28.9% | [2] -8.25% | [3] -11.3% | [4] -32.5% | [5] 0.45% | [6] 0.35%

CSCCC(NP(=S)(c1ccccc1)c1ccccc1)C(=O)O (centres undefined)
inactive: [1] 17.4% | [2] -3.1% | [3] 0% | [4] 16.9% | [5] -1.8% | [6] 9.5%

OCN1CCC23c4c5ccc(O)c4OC2C(O)C=CC3C1C5 (centres undefined)
inactive: [1] -4.75% | [2] -3.4% | [3] 3.35% | [4] -68.5% | [5] 20.1% | [6] -12%

Nc1ccc(/C=C/C(=O)Nc2ccc(S(=O)(=O)F)cc2)cc1
active: [2] 96.2% | [5] 99% | [6] 95.5%
inactive: [1] 22.4% | [3] 21.1% | [4] 40.1%

NNC(=O)c1ccc(O)cc1
inactive: [1] 1.15% | [2] -2.65% | [3] -13.3% | [4] -17.4% | [5] -0.05% | [6] 18.2%

Clc1cc[c]([Pb]([Cl])([Cl])[c]2ccc(Cl)cc2)cc1
inactive: [1] 22.9% | [2] 17% | [3] 27.9% | [4] 52.2% | [5] 36.5% | [6] 13.7%

CC(C)[C@](O)(C(=O)OCC1=CC[N+]2([O-])CC[C@@H](O)[C@@H]12)[C@H](C)O (some centres undefined)
inactive: [1] -10.2% | [2] -46.3% | [3] 4.35% | [4] -0.85% | [5] -26.2% | [6] -10.2%
